Laboratory results from PubChem BioAssay (Tox21).
Values joined by “and” are separate entries in the source; they are usually repeats but may differ in a detail not shown here. Equal entries are not always repeated. Records with an inconclusive call do not appear. A call without a number means that no potency is given here. A number with no mark means an inactive call. Active and inactive are the calls of the source. Calls follow the shape of the full dose curve.
Potency is read from the fitted curve at half-maximal effect.

Assay: qHTS assay to identify small molecule antagonists of the estrogen receptor alpha (ER-alpha) signaling pathway using the BG1 cell line (AID 743080);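 also: BG1 cells stimulated with 17beta-estradiol alongside compound; nearly all actives have a fitted effect of over 25% in size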
Conditions: BG1Luc4E2 ERE-luciferase antagonist mode, luminescence; series mostly up to 70.3 µM
Text: National Center for Advancing Translational Sciences [NCATS]
NIH Chemical Genomics Center [NCGC]
U.S. Environmental Protection Agency [EPA]
National Institutes of Environmental Health Sciences [NIEHS]
National Toxicology Program [NTP]
U.S. Food and Drug Administration [FDA]
Estrogen receptor (ER), a nuclear hormone receptor, plays an important role in development, metabolic homeostasis and reproduction. Endocrine disrupting chemicals (EDCs) and their interactions with steroid hormone receptors like ER causes disruption of normal endocrine function. Therefore, it is important to understand the effect of environmental chemicals on the ER signaling pathway. To identify ER antagonists, BG1-Luc-4E2 cell line (provided by Dr. Michael Denison from University of California) has been used to screen the Tox21 10K compound library. BG1Luc4E2 cell line endogenously expresses full-length ER-alpha and is stably transfected with a plasmid containing four estrogen responsive elements (ERE) upstream of a luciferase reporter gene.
Tox21 Assay Protocol Summary:
BG1-Luc-4E2 cells were cultured in phenol red free assay medium containing 10% charcoal stripped FBS for 5 days before the assay was performed. The cells were dispensed at 4,000 cells/4 uL of assay medium per well into white wall/solid-bottom 1536-well plates using a Multidrop Combi (ThermoFisher Scientific, Waltham, MA) dispenser. The assay plates were incubated at a 37C and 5% CO2 for 24 h, and then 23 nL of compounds dissolved in DMSO, positive controls or DMSO only was transferred to the assay plate using a Pintool station (Kalypsys, San Diego, CA), followed by addition of 1 uL of 17beta-estradiol in assay medium using a Flying Reagent Dispenser (Aurora Discovery, San Diego, CA). After the plates were incubated at 37 C and 5% CO2 for 21.5 h, 1 uL of CellTiter-Fluor reagent (Promega, Madison, WI) of measuring cytotoxicity was added using Flying Reagent Dispenser (FRD) to each well. The assay plates were incubated at 37 C and 5% CO2 for additional 30 min and the fluorescence intensity was quantified by a ViewLux plate reader (PerkinElmer, Shelton, CT). For measuring luciferase reporter gene activity, 4 uL of ONE-Glo reagent (Promega) was added to each plate using an FRD and luminescence was quantified by a ViewLux plate reader after 30 min incubation at room temperature.
In the case of CN/C(=N\[N+](=O)[O-])NCc1cnc(Cl)s1, the Potency is reported as “inactive”.
With COP(=S)(OC)Oc1nc(Cl)c(Cl)cc1Cl the Potency was “inactive”.
In the case of NC1CCC(CC2CCC(N)CC2)CC1 (stereo not given), the Potency is reported as “inactive”.
For CCO/N=C(\CC)C1=C(O)CC(c2c(C)cc(C)cc2C)CC1=O (stereo not given), the Potency was “inactive”.
For CC[C@]1(O)CC[C@H]2[C@@H]3CCC4=CCCC[C@@H]4[C@H]3CC[C@@]21C, the Potency was “inactive”.
For Cc1ccccc1OP(=O)(Oc1ccccc1C)Oc1ccccc1C, the Potency was “inactive”.
For CCCCC(CC)COC(=O)c1ccccc1C(=O)OCC(CC)CCCC (stereo not given), the Potency was “inactive”.
In the case of C=CC(=O)[O][Sn]([CH2]CCC)([CH2]CCC)[CH2]CCC, the Potency is reported as 433 nM (active).
In the case of OCC(Br)CBr (stereo not given), the Potency is reported as “inactive”.
In the case of CCCCC/C=C\C/C=C\C/C=C\C/C=C\CCCC(=O)NCC(=O)O, the activity change, negative = inhibition is reported as 0.823% [at 8.47 µM].
With COC(=O)N(OC)c1ccccc1COc1ccn(-c2ccc(Cl)cc2)n1 the Potency was 770 nM (active).
In the case of CC(Cc1ccc(OCC(=O)O)cc1)NCC(O)c1csc(C(F)(F)F)n1 (stereo not given), the Potency is reported as “inactive”.
For N#CCCl, the Potency was “inactive”.
With COc1c2c(cc3c1OCO3)CCN(C)C2 the Potency was “inactive”.
With CC(C)c1c(CN(C)C(C)Cc2ccccc2)n(C)n(-c2ccccc2)c1=O (stereo not given) the Potency was “inactive”.
With Oc1ccc(Cl)c(Cl)c1 the Potency was “inactive”.
For CO/N=C(/C1=NOCCO1)c1ccccc1Oc1ncnc(Oc2ccccc2Cl)c1F, the Potency was 8630 nM (active).
With CCOC(=O)CCN(SN(C)C(=O)Oc1cccc2c1OC(C)(C)C2)C(C)C the Potency was “inactive”.
For CCC(C)Nc1c([N+](=O)[O-])cc(C(C)(C)C)cc1[N+](=O)[O-] (stereo not given), the Potency was “inactive”.
For CC(C)(C)c1ccc(OP(=O)(Oc2ccccc2)Oc2ccccc2)cc1, the Potency was “inactive”.
With Cc1cc2c3c(c1)C(c1ccccc1)=N[C@@H](NC(=O)c1ccncc1)C(=O)N3CC2 the Potency was “inactive”.
In the case of CC1(C)C(C=C(Cl)Cl)C1C(=O)OC(C#N)c1ccc(F)c(Oc2ccccc2)c1 (stereo not given), the Potency is reported as “inactive”.
For N#Cc1ccc(N(CC(N)=O)CC(F)(F)F)cc1C(F)(F)F, the Potency was “inactive”.
For O=C(O)CCCCCCNC1c2ccccc2CCc2ccccc21, the Potency was “inactive”.
For Brc1cccc(-c2ccccc2)c1, the Potency was “inactive”.
With O=S1OCC2C(CO1)C1(Cl)C(Cl)=C(Cl)C2(Cl)C1(Cl)Cl (stereo not given) the Potency was 61.2 µM (active) and 61.1 µM (active).
For Cc1cnc2c(C(=O)O)c(Cl)ccc2c1, the Potency was “inactive”.
In the case of Nc1nc(N)c(N)c(N)n1, the Potency is reported as “inactive”.
In the case of ClSC(Cl)(Cl)Cl, the Potency is reported as “inactive”.
With O=P(Cl)(Cl)Cl the Potency was “inactive”.
In the case of ClC1(Cl)C2(Cl)C3(Cl)C4(Cl)C(Cl)(Cl)C5(Cl)C3(Cl)C1(Cl)C5(Cl)C24Cl (stereo not given), the Potency is reported as “inactive”.
For ClC1=C(Cl)[C@]2(Cl)[C@@H]3[C@H]4C[C@H]([C@@H]5O[C@H]45)[C@@H]3[C@@]1(Cl)C2(Cl)Cl, the Potency was “inactive”.
In the case of CC(C)Br, the Potency is reported as “inactive”.
For S=C=Nc1ccccc1, the Potency was “inactive”.
In the case of CC(C)N(C(=O)CCl)c1ccccc1, the Potency is reported as 54.5 µM (active) and 61.1 µM (active).
In the case of Clc1ccc(C(Cl)(Cl)Cl)cc1Cl, the Potency is reported as “inactive”.
In the case of ClC(Cl)C(Cl)(Cl)Cl, the Potency is reported as “inactive”.
With CC1=C2C[C@H]3[C@@H](CC=C4C[C@@H](O)CC[C@@]43C)[C@@H]2CC[C@]12O[C@@H]1C[C@H](C)CN[C@H]1[C@H]2C the Potency was “inactive”.
For CC(C)N(C(=O)SC/C(Cl)=C/Cl)C(C)C, the Potency was “inactive”.
In the case of CN1[C@@H]2CC[C@H]1CC(O)C2 (stereo not given in full), the Potency is reported as “inactive”.
